Experimental data from PubChem BioAssay (NCATS).
Records with an inconclusive call do not appear. Values without a mark were called inactive. Calls follow the shape of the dose curve; as a rule, active = well fitted activation curve with a large enough effect; inconclusive = small, poorly fitted or top-dose-only effect, or effect the other way; inactive = flat fitted curve, though single readings scatter.

test: Cellular Toxicity (caspase-3) NIH 3T3 (AID 666); conditions: NIH 3T3 caspase-3 activation, apoptosis/toxicity, 0% DMSO, 100% is 100 µM tamoxifen; series mostly up to 92.2 µM; caspase-3 activation: at the top concentration;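 also: caspase signal read after 16 h compound exposure; 0% = DMSO basal and 100% = 100 µM tamoxifen stimulation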
Summary of the method: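 Cells were plated at 1000 per well and incubated 5 hr at 37°C, then compound was added for 16 hr. Caspase-Glo 3/7 reagent followed for 20 min at room temperature before luminescence was read.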

Compound | caspase-3 activation
CCCCCCc1ccc(-c2ccc(C#N)cc2)cc1 | -4.09%
Nc1cnn([C@@H]2O[C@H](CO)[C@@H](O)[C@H]2O)c(=O)n1 | 0.0568%
CCCCCCCCOc1ccc(C(=O)O)cc1 | -20.5%
Oc1c(Cl)cc(Cl)c(Cl)c1Cl | -2.77%
CC(C)OCC1CO1 (stereo unspecified) | -0.142%
C/C(Cl)=C/CCl | 1.77%
CCCCNCC | 5.13%
O=c1[nH]ncc2ccccc12 | -7.1%
c1ccc(COCc2ccccc2)cc1 | -2.76%
O=[N+]([O-])c1cccc(I)c1 | 0.463%
c1ccc2c(c1)ccc1ccccc12 | -0.81%
Cc1ccc(C(=O)O)cc1[N+](=O)[O-] | -2.59%
COc1ccc([N+](=O)[O-])cc1N | 0.0651%
OCC(CO)(CBr)CBr | -4.62%
Nc1cc(C(=O)O)c(O)c(S(=O)(=O)O)c1 | -4.36%
Oc1ccc2c(c1)OCO2 | 1.47%

Compound | caspase-3 activation
c1ccncc1 | -2.13%
CC(=O)OC1CC(C)OC(C)O1 (stereo unspecified) | -1.82%
O=C(OCc1ccccc1)c1ccccc1O | -10.6%
C/C=C/C=C/C=O | -11%
CCN(CC)c1ccc2c(C)cc(=O)oc2c1 | -1.34%
c1c[nH]cn1 | -1.65%
c1ccc(SCCSc2ccccc2)cc1 | -1.86%
CCCCOC(=O)COc1ccc(Cl)cc1Cl | -0.701%
CC(=O)OC(C(=O)c1ccccc1)c1ccccc1 (stereo unspecified) | -8.25%
CCCCCCN | -0.443%
CC(=O)Nc1cccc(C)c1 | -5.35%
CCC(Cl)CC(Cl)C(Cl)C(Cl)C(Cl)C(C)Cl (stereo unspecified) | -3.08%
COc1ccc(C)cc1N | 2.69%
CCc1ccc(C(c2ccc(CC)cc2)C(Cl)Cl)cc1 | 2.94%
O=[N+]([O-])c1ccccc1Nc1ccccc1 | -4.26%
